Compound activity (PubChem)
The list is not random: actives were taken first. Their share in the collection is about 7.3%.
Vaccinia Venus = vaccinia inhibition (Venus reporter). Vaccinia virus Venus reporter expression, fluorescence. Potency, µM (highest dose often 36.5 µM), hits mostly inhibitors. hit rate 0.46% among 330,000. AID 720580; calls by dose curve; tested in A549 cells; further: nearly all actives have a fitted effect of over 30% in size
HCMV inh = inhibitors of human cytomegalovirus; activity change, negative = inhibition, % at 57.5 µM; HFF cells, HCMV-luciferase reporter, 72 h; stronger effect = lower value; AID 1259415; hit rate 4.5% among 410,000; in the data active means activity change below about -60%; inconclusive means no clear call, values can overlap the other calls; inactive means above about -39%
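Two-dose cell screen: HFF monolayers treated with compounds and infected with luciferase-expressing HCMV at 1 PFU/cell, 72 h at 37C, then lysed for luciferase measurement.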
HCV inh = inhibitors of hepatitis C virus infection | Huh7.5.1 HCVcc-Cre infection, luciferase reporter, 44 h | Potency, µM (highest dose often 41.8 µM), actives largely listed as inhibitors | hit rate 3.4% among 340,000 | AID 651820; active means well fitted inhibition curve with a large enough effect; inconclusive means small, poorly fitted or top-dose-only effect, or another doubt; inactive means no such curve, though single readings can be large or run the other way
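Compounds are dispensed onto cells plated 4 h earlier at 1,000 per well, with HCVcc-Cre virus (about 0.5 moi) added next. Following 44 h of culture, luminescent signal is measured for 15 sec after 15 min with substrate at room temperature.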
FMDV inh = blocks foot and mouth disease virus; AID 1159524; hit rate 1.2% among 410,000; Potency, µM (top dose mostly 57.9 µM), actives largely listed as inhibitors; FMDV antiviral cell-based qHTS; calls by dose curve; tested in HEK293T cells; further: read-out not given here; nearly all actives have a fitted effect of over 45% in size
Vaccinia mCherry = vaccinia inhibition (mCherry reporter); Vaccinia virus mCherry reporter infection, fluorescence; Potency, µM (highest dose often 36.5 µM), actives largely listed as inhibitors; hit rate 0.63% among 310,000; calls by dose curve; tested in A549 cells; further: nearly all actives have a fitted effect of over 35% in size
Of the large screens only hits and unclear results are named; the others gave an inactive call; ! = not active in a repeat.

CCOc1c(Cl)cc(CNc2ccc(S(N)(=O)=O)cc2)cc1OC	HCMV inh inconclusive, FMDV inh inconclusive, Vaccinia mCherry inconclusive
COc1ccccc1OCC(=O)N(Cc1nc(-c2ccccc2)no1)C1CCCCC1	Vaccinia Venus inconclusive, HCV inh 11.2µM (no result: Vaccinia mCherry)
CC(=O)Nc1ccc(S(=O)(=O)N2c3ccccc3C(C)=CC2(C)C)cc1	HCMV inh -80
CCCCc1c(-c2ccccc2OC)ncn1CCc1cccc(OC)c1	FMDV inh 22µM (no result: HCV inh)
O=C(Cc1ccccc1)N/N=C/c1cc(Br)cc(Cl)c1O	Vaccinia Venus inconclusive, HCV inh inconclusive, Vaccinia mCherry 12.6µM
Cc1ccc(CN2C3CCCC2CC(NC(=S)NCc2ccccc2)C3)cc1 (centres undefined)	HCMV inh -67, HCV inh inconclusive, Vaccinia mCherry inconclusive
CC(=O)Oc1ccc2c(=O)oc(-c3ccccc3)nc2c1	none
CCOc1ccccc1Nc1nnc(SCC(=O)N(C)C2CCS(=O)(=O)C2)s1 (centres undefined)	none
CCc1ccc(CNc2ccc(N3CCN(C(C)=O)CC3)cc2)cc1	Vaccinia Venus inconclusive, HCMV inh -80, HCV inh inconclusive, Vaccinia mCherry inconclusive
O=[N+]([O-])c1ccc2c(c1)C=C/C2=C/c1ccccc1	none (no result: HCMV inh, HCV inh, FMDV inh)
C[C@@]12CCC[C@H]1C1CC[C@H]3C[C@H](O)CC[C@]3(C)C1CC2 (some centres undefined)	none (no result: HCMV inh, HCV inh)
COc1ccc(C(CNc2ccc(S(=O)(=O)N3CCCC3)cc2[N+](=O)[O-])N2CCCC2)cc1 (centres undefined)	HCV inh inconclusive
CCCN(CCC)c1ccc(/C=C/c2sc3ccccc3[n+]2CCCCI)cc1	none (no result: HCMV inh, HCV inh, FMDV inh)
COc1ccccc1C(=O)NCC(=O)N1CC=C(c2ccccc2)CC1	HCV inh inconclusive, FMDV inh inconclusive, Vaccinia mCherry inconclusive
CCCn1nc(NC(=O)c2cccs2)c2cc3cc(OC)ccc3nc21	HCV inh 10µM, Vaccinia mCherry inconclusive
Clc1ccc(CN2CCC(c3nc4ccc(Cl)cc4[nH]3)CC2)cc1	Vaccinia Venus inconclusive, HCMV inh -65, HCV inh inconclusive, FMDV inh inconclusive
CCNC(=S)NC1CC2CCCC(C1)N2Cc1ccc(C)cc1 (centres undefined)	none (no result: Vaccinia Venus, Vaccinia mCherry)
CC(=O)N1CCc2cc(CNS(=O)(=O)c3cccs3)ccc21	none (no result: HCV inh)
CCOc1ccc(CCNC(=O)c2nn(C)c3c2CS(=O)(=O)c2ccccc2-3)cc1OCC	HCV inh 6.31µM
Cn1nc(-c2ccc(Cl)cc2)c2cc(C(=O)NCCCN3CCCC3)sc21	Vaccinia Venus inconclusive, HCV inh 13µM (no result: HCMV inh)
CCSc1nc2nn(-c3ccccc3)c(=O)c-2c2n1CCCCC2	none (no result: Vaccinia mCherry)
CCN(CC)CCCNC(=O)c1cc2c(-c3cccc(OC)c3)nn(C)c2s1	HCV inh 11µM
CC(=O)N1CCc2cc(S(=O)(=O)NCCC(=O)N3CCN(Cc4ccccc4)CC3)ccc21	HCMV inh -66, HCV inh inconclusive, FMDV inh inconclusive (no result: Vaccinia Venus, Vaccinia mCherry)
Cc1cccc(NS(=O)(=O)c2cccc(C(=O)N3CCN(c4ccccn4)CC3)c2)c1	none (no result: HCV inh)
COc1ccccc1OCC(=O)N/N=C/c1c(O)ccc2ccccc12	HCMV inh -109 (no result: Vaccinia Venus, HCV inh, FMDV inh, Vaccinia mCherry)
O=C(NCc1ccco1)c1csc2c1CCCC2	HCMV inh -65
NC(=S)N/N=C/c1ccc2c(c1)OCCO2	Vaccinia Venus 10µM, Vaccinia mCherry 11µM
CN(C)S(=O)(=O)n1cnc([C@@H]2[C@H]3C(=O)OC[C@@H]3C[C@@]23N=CN(Cc2ccccc2)C3=O)c1	none
CC(=O)c1sc2nc(-c3cccs3)cc(C(F)(F)F)c2c1N	HCV inh inconclusive (no result: Vaccinia mCherry)
COc1ccccc1OCC(=O)NCC(c1cccs1)N1CCOCC1 (centres undefined)	none
O=C1c2ccccc2C(=O)c2c(NCc3cccnc3)cccc21	HCMV inh inconclusive, HCV inh inconclusive
O=C(Cc1c(F)c(F)c(F)c(F)c1F)Nc1nc(-c2ccccc2)cs1	HCMV inh inconclusive, HCV inh inconclusive, FMDV inh inconclusive
COc1ccc(-c2cc(C(=O)NCCN3CCOCC3)c3ccccc3n2)cc1OC	none (no result: HCV inh)
CCOC(=O)c1c(-c2cccs2)csc1NC(=O)CN(CC)CC	HCV inh 11.2µM (no result: Vaccinia Venus, Vaccinia mCherry)
CCOC(=O)c1ccc(NC(=S)NC(=O)c2cncc(Br)c2)cc1	HCMV inh -71.9
O=C(Nc1cccc(Cl)c1Cl)c1cc(S(=O)(=O)N2CCC3(CC2)OCCO3)ccc1F	none (no result: HCV inh)
CCOC(=O)[C@]12CCC=C1N(Cc1cccc3ccccc13)C(=O)[C@H](CC(=O)NCc1ccc(OC)c(OC)c1)C2	Vaccinia Venus inconclusive, HCMV inh -65, FMDV inh 35µM (no result: HCV inh)
COc1ccc(C(O)c2ncc(-c3ccccc3Cl)[nH]2)cc1F (centres undefined)	HCMV inh -101.6 (no result: HCV inh)
CC(=O)OC1(c2ccccc2)CCN(C)CC1(C)C (centres undefined)	HCMV inh -80.0 (no result: Vaccinia Venus, Vaccinia mCherry)
CCCN(CC1CC1)c1cc2c(c3c1ccn3C)C1CCC2C1 (centres undefined)	HCMV inh -62 (no result: HCV inh)
CCOc1ccccc1N1CCN(C(=O)c2ccc(Cl)c(S(=O)(=O)N3CCCCC3)c2)CC1	HCV inh 10µM, FMDV inh 32µM
CN(C)c1nc(N)nc(CSc2nnnn2-c2ccc(Cl)cc2)n1	none (no result: HCV inh)
CCC(=O)N1c2ccccc2CC1C(=O)NCCCN1CCN(c2cccc(Cl)c2)CC1 (centres undefined)	none (no result: HCV inh)
COCCN1C(=O)CSCC1(C)C(=O)NCc1ccccc1 (centres undefined)	none (no result: HCV inh)
CCOc1ccc(NC(=O)c2nc(S(=O)(=O)Cc3ccccc3)ncc2Cl)cc1	none (no result: HCMV inh, HCV inh, FMDV inh)
Cc1cccc(N2CCN(Cc3cc(=O)oc4cc(C)ccc34)CC2C)c1 (centres undefined)	HCMV inh -66 (no result: HCV inh)
NC(=S)NN=Cc1cc(-c2cccc(N)c2)ccn1	Vaccinia Venus inconclusive, HCMV inh -100, Vaccinia mCherry inconclusive (no result: HCV inh)
CC1CC(=O)Nc2ccccc2N1C(=O)CSc1ncnc2sccc12 (centres undefined)	none (no result: Vaccinia Venus, Vaccinia mCherry)
O=C(Nc1nnc(-c2cccs2)o1)c1ccc(S(=O)(=O)N2CCOCC2)cc1	Vaccinia Venus inconclusive, HCMV inh -84, Vaccinia mCherry inconclusive
O=C(N/N=C(\Cc1ncc[nH]1)c1ccccc1)c1ccccc1	HCMV inh -78 (no result: Vaccinia Venus, HCV inh, FMDV inh, Vaccinia mCherry)
COc1cccc(C2CC(c3ccc(Br)cc3)=NN2C(=O)c2ccncc2)c1OC (centres undefined)	Vaccinia Venus inconclusive, HCV inh inconclusive, FMDV inh inconclusive, Vaccinia mCherry 14.1µM
O=c1cc(CN2CCN(C/C=C/c3ccccc3)CC2)c2cc(O)ccc2o1	HCV inh inconclusive, FMDV inh inconclusive (no result: Vaccinia Venus, Vaccinia mCherry)
Cc1ccc(Cl)cc1N1CCN(CCNC(=O)Nc2ccccc2Cl)CC1	none (no result: HCV inh)
CCn1cc(C(C)NC(=O)COc2ccc(Cl)cc2C)c(C)n1 (centres undefined)	FMDV inh inconclusive (no result: Vaccinia Venus, Vaccinia mCherry)
Cc1ccc(C(C)NC(=O)CSc2ccc(S(=O)(=O)N3CCOCC3)cn2)cc1C (centres undefined)	none
Cc1ccc(NC(=O)c2cc3c(s2)CCCC3)cc1S(=O)(=O)Nc1ccccc1Cl	Vaccinia Venus inconclusive, HCMV inh -82, HCV inh inconclusive, Vaccinia mCherry inconclusive
CCCc1nc2c(=O)n(C)c(=O)nc-2n(C)n1	Vaccinia Venus 1µM, HCMV inh -99, HCV inh 2.5µM, FMDV inh 2.5µM, Vaccinia mCherry inconclusive
O=C(CSc1nc(Nc2ccccc2)nc(N2CCOCC2)n1)NC1CCCCC1	none
